The source made the active and inactive calls.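 How the source made its calls, unless noted: active means visually confirmed hit in the image check and inhibition above 20%; inconclusive means visually confirmed hit but inhibition not above 20%; inactive means no visual hit in the image check.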
Experiments:
[1] = inhibitors of TNFa-induced NFkB p65 translocation, primary screen, imaging, HUVEC, MLSMR starter and 10KST1 sets (AID 438;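 active means inhibition above 20% together with a positive visual image hit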;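 further: compound added about 3h40 before a 20 min TNFalpha stimulation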;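 on inhibition: signal is the nuclear over cytoplasmic p65 intensity ratio per well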); conditions: HUVEC TNFa-induced p65 nuclear translocation; cell count: measured here: nuclei count (cytotoxicity indicator), at 2.08 µM; inhibition: at 2 µM, stronger effect = higher value, 0% TNFa-plus-vehicle, 100% no-TNFa wells
[2] = reduction of polyQ htt aggregates in cells – imaging, exon1htt(103Q)mCFP cells, high-content imaging, primary screen (AID 483;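 active means visual image review flags a hit and inhibition of aggregation exceeds 20%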;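 further: compound exposure lasted 3 days before fixation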;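 on nuclei count: percent of the per-plate median nuclei count of sample wells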); conditions: exon1htt(103Q)mCFP cell line, aggregate imaging, at 2 µM; inhibition of aggregation: stronger effect = higher value; nuclei count: measured here: cell count, toxicity
[3] = endothelial E-selectin expression blockers – imaging, HUVEC, immunofluorescence, MLSMR starter and 10KST1 sets, primary screen (AID 487); conditions: HUVEC TNFalpha-induced E-selectin immunofluorescence imaging, at 2 µM; inhibition: stronger effect = higher value; nuclei count: measured here: cell number, toxicity;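 on inhibition: signal is fraction of cell area covered by stained E-selectin grains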;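 on nuclei count: 100% = median nuclei count of all wells on the same plate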
[4] = target: Voltage-gated potassium channel subunit beta-2 (Rattus norvegicus) (UniProt P62483); test: inhibitors of rat Kvbeta2 reductase activity – biochemical, NADPH fluorescence, primary screen (AID 622;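 active means fluorescence slope higher than the sample average by over 3 SD, cut at about -0.22 in these data, passing the limit was not always enough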;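 further: slope of raw intensity against log time taken from 70 to 1610 s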); conditions: recombinant KvBeta, 4-cyanobenzaldehyde reduction, at 10 µM, stronger effect = higher value
[5] = target: Voltage-gated potassium channel subunit beta-2 (Rattus norvegicus) (UniProt P62483); test: enhancers of rat Kvbeta2 NADPH turnover – biochemical, NADPH fluorescence, primary screen (AID 623;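 active means NADPH fluorescence slope more negative than the mean of all samples by about 3 SD, 99.7% confidence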;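 further: fluorescence intensity change per second fitted from 20 to 320 s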); conditions: Recombinant KvBeta, NADPH fluorescence decrease slope, 10 min; at 10 µM; stronger effect = lower value
[6] = target: Alpha-2C adrenergic receptor (Homo sapiens) (UniProt P18825); test: compounds altering alpha2C-coupled GIRK flux – cell-based, HEK293 alpha2C/GIRK1/2, thallium flux, primary screen (AID 624;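 active means fluorescence slope after compound addition differing from the mean of all screened samples at 99.7% confidence, in either direction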;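 further: slope of fluorescence ratio to pre-addition baseline per second over 15 to 24 s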); conditions: thallium flux BTC fluorescence, at 10 µM, actives lie on both sides
[7] = blockers of RIG-like receptor reporter activation – cell-based, Sendai virus stimulus, luciferase, 10K MLSCN set, TLR/RLR signaling modifier project, primary screen (AID 602276;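 active means inhibition at or above 50% at 10 µM; inactive means inhibition below 50%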;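 further: firefly luciferase from ISG56 promoter only with Renilla not read in this screen; 0% = Sendai virus plus DMSO and 100% = medium plus DMSO without virus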); conditions: HEK293 RL24 IRF3 luciferase reporter, at 10 µM, stronger effect = higher value
[8] = TLR3 IRF3 reporter activation blockers – cell-based, poly I:C stimulus, luciferase, 10K MLSCN set, primary screen (AID 602277;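 active means inhibition of the reporter signal at or above 50%; inactive means inhibition below 50%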); conditions: HEK293-TLR3 RL24 IRF3 luciferase reporter, at 10 µM, stronger effect = higher value

Alpha-2C adrenergic receptor (Homo sapiens), sequence (P18825 whole entry, looked up): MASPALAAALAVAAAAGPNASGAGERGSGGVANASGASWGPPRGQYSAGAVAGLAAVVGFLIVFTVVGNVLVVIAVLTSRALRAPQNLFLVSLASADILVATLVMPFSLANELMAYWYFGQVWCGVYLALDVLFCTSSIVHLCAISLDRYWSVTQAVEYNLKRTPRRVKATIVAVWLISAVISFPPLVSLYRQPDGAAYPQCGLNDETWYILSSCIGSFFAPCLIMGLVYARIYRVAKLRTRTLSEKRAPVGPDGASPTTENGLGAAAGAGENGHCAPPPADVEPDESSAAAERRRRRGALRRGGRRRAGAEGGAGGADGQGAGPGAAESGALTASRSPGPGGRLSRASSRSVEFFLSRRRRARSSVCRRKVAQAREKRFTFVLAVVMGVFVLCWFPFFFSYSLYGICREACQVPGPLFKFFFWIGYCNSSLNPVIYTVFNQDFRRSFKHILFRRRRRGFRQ
Voltage-gated potassium channel subunit beta-2 (Rattus norvegicus), sequence (P62483 whole entry, looked up): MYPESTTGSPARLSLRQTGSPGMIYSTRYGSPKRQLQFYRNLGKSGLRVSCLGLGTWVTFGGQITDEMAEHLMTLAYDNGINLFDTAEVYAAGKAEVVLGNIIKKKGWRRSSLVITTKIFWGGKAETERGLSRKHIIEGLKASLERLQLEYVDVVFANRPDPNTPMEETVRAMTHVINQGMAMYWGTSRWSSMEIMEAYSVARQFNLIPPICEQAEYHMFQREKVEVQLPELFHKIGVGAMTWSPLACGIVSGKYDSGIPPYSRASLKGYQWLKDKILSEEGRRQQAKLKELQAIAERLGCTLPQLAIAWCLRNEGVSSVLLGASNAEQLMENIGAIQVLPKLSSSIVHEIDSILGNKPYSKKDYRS

Row | Compound | cell count [1] | inhibition [1] | inhibition of aggregation [2] | nuclei count [2] [%] | inhibition [3] | nuclei count [3] [%] | fluorescence slope [4] | NADPH fluorescence slope [5] | slope [6] | inhibition [7] | inhibition [8]
1 | Cc1cccc(-c2nc(CN3CCCC(C(=O)NC4CCCC4)C3)c(C)o2)c1 (centres undefined) | 333 | -0.4% (inactive) | -3.8% (inactive) | 111 | -15.2% (inactive) | 103 | -0.514 (inactive) | -5.9e-06 (inactive) | 0.00415 (inactive) | 20.6% (inactive) | 16.3% (inactive)
2 | CCOC(=O)c1ccc(NC(=O)CSCc2ccco2)cc1 | 680 | -1.5% (inactive) | -9.1% (inactive) | 108 | -4.5% (inactive) | 97.2 | -0.471 (inactive) | -2.1e-06 (inactive) | 0.0058 (inactive) | 1.64% (inactive) | -14.9% (inactive)
3 | CCOC(=O)c1cc2n(n1)C(C(F)(F)C(F)(F)F)CC(C)N2 (centres undefined) | 650 | -12.1% (inactive) | 4.6% (inactive) | 113 | -30.4% (inactive) | 106 | -0.429 (inactive) | 2.3e-05 (inactive) | 0.00828 (inactive) | 11.4% (inactive) | 14.9% (inactive)
4 | CCOc1ccc(NC(=O)CN(C)CC(=O)NC2CCCc3ccccc32)cc1OCC (centres undefined) | 451 | 14.9% (inactive) | -6.5% (inactive) | 110 | 10.8% (inactive) | 100 | -0.288 (inactive) | -1.1e-05 (inactive) | 0.00604 (inactive) | 8.91% (inactive) | 26.6% (inactive)
5 | O=C(O)C1CCCN(S(=O)(=O)c2ccc(Cl)s2)C1 (centres undefined) | 609 | -7.1% (inactive) | 13.3% (inactive) | 88.8 | -43.3% (inactive) | 116 | -0.558 (inactive) | -2.9e-05 (inactive) | 0.00655 (inactive) | 10.1% (inactive) | 33.8% (inactive)
6 | Cc1ccc(CCSCC(=O)O)cn1 | 174 | 4.9% (inactive) | 1.9% (inactive) | 90 | 10.4% (inactive) | 83.6 | -0.428 (inactive) | -1.1e-05 (inactive) | 0.00565 (inactive) | 4.3% (inactive) | 0.219% (inactive)
7 | COc1ccc(N2C(=O)C(Cl)=C(N3CCCC3)C2=O)cc1 | 446 | 10.1% (inactive) | -0.8% (inactive) | 101 | 25.6% (inactive) | 100 | -0.29 (inactive) | -4.2e-05 (inactive) | 0.00536 (inactive) | -5.83% (inactive) | -8.61% (inactive)
8 | COc1ccc(OC)c(S(=O)(=O)NCCC2=CCCCC2)c1 | 677 | -3.6% (inactive) | -18.8% (inactive) | 91.5 | 16.5% (inactive) | 95 | -0.486 (inactive) | -4.4e-05 (inactive) | 0.00446 (inactive) | -1.71% (inactive) | 24.3% (inactive)
9 | Cn1c(=O)c2nc(Cl)n(Cc3ccc(Cl)cc3Cl)c2n(C)c1=O | 719 | -22.4% (inactive) | 11.5% (inactive) | 89.6 | -7.8% (inactive) | 110 | -0.514 (inactive) | -4.5e-05 (inactive) | 0.00452 (inactive) | 21.4% (inactive) | 23.2% (inactive)
10 | COC(=O)c1sc2ccccc2c1NC(=O)c1cccs1 | 729 | 16.4% (inactive) | 21.4% (inactive) | 101 | 1.4% (inactive) | 99.1 | -0.551 (inactive) | -2.2e-05 (inactive) | 0.00536 (inactive) | -16.8% (inactive) | -27.9% (inactive)
11 | O=C(NC1CC1)C1CCN(c2ccc(S(=O)(=O)N3CCOCC3)cc2)CC1 | 735 | -4.1% (inactive) | -4.3% (inactive) | 110 | -14.8% (inactive) | 101 | -0.476 (inactive) | -5e-06 (inactive) | 0.00268 (inactive) | -7.23% (inactive) | 20.7% (inactive)
12 | O=C(Cn1cnc2c(nnn2Cc2ccccc2)c1=O)c1ccc(Cl)cc1 | 561 | 8.2% (inactive) | -6.2% (inactive) | 86.3 | -22% (inactive) | 108 | -0.591 (inactive) | -4.2e-06 (inactive) | 0.00679 (inactive) | 11.9% (inactive) | 21.3% (inactive)
13 | CC(=O)C1=C(C)NC(C)=C(C(C)=O)C1c1cccs1 | 466 | 3.5% (inactive) | -5.6% (inactive) | 103 | 28.1% (inactive) | 108 | -0.369 (inactive) | 2.7e-05 (inactive) | 0.00356 (inactive) | 1.28% (inactive) | 39.4% (inactive)
14 | COC(=O)Nc1nnc(CCc2ccccc2)s1 | 547 | 3.2% (inactive) | 2.7% (inactive) | 107 | -51.8% (inactive) | 113 | -0.509 (inactive) | -4.7e-05 (inactive) | 0.00467 (inactive) | 12.3% (inactive) | 2.62% (inactive)
